# Shown are actives, neighbours in structure and some others; about 9.2% of the full set was active somewhere.
# Rab9 prom act: qHTS Assay for Rab9 Promoter Activators; Huh7 Rab9 promoter-luciferase reporter, luminescence, 24 h; Potency, µM (doses to about 9.22 µM), without a hit: top-dose activation, negative = inhibition, hits mostly activators; 2.8% of 320,000 active; AID 485297, 2010; also: % of control where 0% means no effect; nearly all actives have a fitted effect of over 60% in size
#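 Huh7 cells stably carrying a Rab9 promoter-luciferase reporter, 1500 cells per well in OP-MEM I with 10% FBS, treated with compound 24 hours at 37C. Luciferase activity read by luminescence after 10 minutes with Amplite reagent.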
# SMN2 splice up: qHTS Assay for Enhancers of SMN2 Splice Variant Expression. HEK293 SMN2-luciferase splicing reporter, luminescence, 30-36 h. Potency, µM (titrated, usually from 46.1 µM), for the others: at the top dose activity change, positive = activation, hits mostly activators. 2.8% of 210,000 active. AID 1458, 2008; also: % of control where 0% means no effect; nearly all actives have a fitted effect of over 55% in size
#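 HEK293 cells carry an SMN2 minigene-luciferase reporter in which exon 7 inclusion puts luciferase in frame. Cells were seeded at 2000 cells/well, attached for 10-12 hours, then exposed to compounds for 30-36 hours at 37C before ONE-Glo luminescence.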
# ELG1 DNA repair: qHTS screen for small molecules that inhibit ELG1-dependent DNA repair in human embryonic kidney (HEK293T) cells expressing luciferase-tagged ELG1; HEK293T ELG1-luciferase reporter, luminescence, 16 h; DNA damage induced by 5-fluorouridine; Potency, µM (doses to about 46.1 µM), without a hit: at the top dose activity change, negative = inhibition, actives largely listed as inhibitors; 2.3% of 330,000 active; AID 504467, 2011; also: % is scaled to controls: 0 for no effect and ±100 for the full control effect; nearly all actives have a fitted effect of over 55% in size
#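 5-Fluorouridine DNA damage + compound/DMSO, 2,000 cells/well, 16 h, 37 °C/5% CO2. ONE-Glo, 30 min RT, luminescence. Readout = decrease in reporter signal.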
# ELG1 genotoxic: qHTS screen for small molecules that induce genotoxicity in human embryonic kidney (HEK293T) cells expressing luciferase-tagged ELG1 | HEK293T ELG1-luciferase reporter, luminescence, 16 h | Potency, µM (doses to about 46 µM), for inactives: top-dose activity change, positive = activation, most hits filed as activators | 1.3% of 330,000 active; also: % of control where 0% means no effect; nearly all actives have a fitted effect of over 60% in size
#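 16 hr compound incubation (37 °C, 5% CO2) of HEK293T cells carrying luciferase-tagged ELG1; luciferase then measured by ONE-Glo luminescence after 30 min at RT.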
# FLuc counter: qHTS profiling assay for firefly luciferase inhibitor/activator using purifed enzyme and Km concentrations of substrates (counterscreen for miR-21 project); Potency, µM (highest dose often 57.5 µM), inactives show top-dose activity change, negative = inhibition, hits mostly inhibitors; Luciferin 4-monooxygenase (Photinus pyralis), P08659; purified FLuc, Km substrates, luminescence inhibition; 6.9% of 360,000 active;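 also: plate controls were vehicle for no effect and reference inhibitor for full effect; nearly all actives have a fitted effect of over 55% in size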
# Target sequence (P08659 whole entry, looked up): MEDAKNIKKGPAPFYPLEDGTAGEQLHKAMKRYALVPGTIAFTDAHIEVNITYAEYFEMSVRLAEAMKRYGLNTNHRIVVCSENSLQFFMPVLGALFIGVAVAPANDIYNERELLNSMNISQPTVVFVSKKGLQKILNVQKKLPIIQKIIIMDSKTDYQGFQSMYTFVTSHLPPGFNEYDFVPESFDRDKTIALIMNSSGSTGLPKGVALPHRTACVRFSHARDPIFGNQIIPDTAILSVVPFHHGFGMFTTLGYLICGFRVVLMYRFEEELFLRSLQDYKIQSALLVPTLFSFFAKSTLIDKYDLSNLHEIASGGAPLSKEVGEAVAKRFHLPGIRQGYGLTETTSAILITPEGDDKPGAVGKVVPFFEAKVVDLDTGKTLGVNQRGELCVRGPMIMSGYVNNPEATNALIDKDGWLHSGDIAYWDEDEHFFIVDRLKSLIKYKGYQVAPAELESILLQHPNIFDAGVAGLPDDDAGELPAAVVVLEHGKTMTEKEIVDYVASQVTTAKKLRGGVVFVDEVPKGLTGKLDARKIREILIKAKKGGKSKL
#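 Biochemical qHTS of compounds, final roughly 60 µM downward over six points, against 10 nM purified firefly luciferase using Km concentrations of substrates (10 uM D-luciferin, 10 uM ATP) in Tris acetate pH 7.5 buffer; luminescence output.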
# NPC1 promoter act: qHTS Assay for NPC1 Promoter Activators | Huh7 NPC1 promoter luciferase reporter, 24 h | Potency, µM (top dose mostly 9.22 µM), inactives show top-dose activation, most hits filed as activators | 2.4% of 320,000 active; also: % of control where 0% means no effect; nearly all actives have a fitted effect of over 60% in size
#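 Quantitative HTS used a cell-based reporter: Huh7 cells stably bearing the NPC1 promoter upstream of luciferase were treated with compounds for 24 h, and promoter activation was read as luminescence.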
# The depositor's hits bear a star; ? = inconclusive; / = no result shown; [ ] = dose if it differs, or a comment. Calls follow the shape of the dose curve; as a rule, active = well fitted curve in the direction sought with a large enough effect; inconclusive = small, poorly fitted or top-dose-only effect, or another doubt; inactive = no such curve, though single readings can be large; an effect the other way counts as inactive or inconclusive. Potency is read from the fitted curve at half-maximal effect.
SMILES,Rab9 prom act,SMN2 splice up,ELG1 DNA repair,ELG1 genotoxic,FLuc counter,NPC1 promoter act
Cc1cnc(NC(=O)c2ccc(-c3nc4ccccc4s3)o2)s1,13.4%,0.3%,?,-4.5%,16.9µM*,29.8%
Cc1cccc(-c2cc3nc(-c4ccccc4)cc(N4CCC5(CC4)OCCO5)n3n2)c1,1.4%,-33.2%,?,-6.3%,1.7%,-0.9%
Oc1c(/C=N/c2ccccn2)sc2ccccc12,?,/,?,?,0.536µM*,21.7%
COC(=O)C1=C(C(=O)OC)[C@@H]2N(C)c3ccccc3[C@@]23C[C@@H](CO)N(C(=O)C2CCC2)C3=N1,/,0.9%[9.22 µM],/,/,/,/
Cc1cccc(NCc2nc3ccccc3n2Cc2ccccc2)c1,3.7%,1.2%,?,15.0%,23.9µM*,12.0%
CCCc1ccc(C(=O)/C=C/N(C)C)cc1,1.41µM*,/,?,9.2µM*,5.36µM*,1.12µM*
CCc1sc(C(=O)Nc2ccc(OC)c(S(=O)(=O)N3CCOCC3)c2)cc1C,/,/,8.2µM*,-4.9%,/,/
C/C(=N\NC(=O)c1ccc2c(c1)OCCO2)c1ccccc1,2.9%,/,?,0.326µM*,0.379µM*,?
O=S(O)O.O=S(O)O.[Co].[NH2-].[NH2-].[NH2-].[NH2-],/,-2.6%[9.22 µM],/,/,/,/
CCOC(=O)c1cccc(NC(=O)CCc2c(C)nc3cc(-c4ccc(Cl)cc4)nn3c2C)c1,/,-21.0%,/,/,12µM*,/
COc1ccc(N2CCN(C(=O)CSc3nc4c(c(=O)n(C)c(=O)n4C)n3C(C)C)CC2)cc1,-4.0%,-26.1%,20.6µM*,-5.3%,6.9%,3.7%
Cc1ccc(C)c(OCCn2cc(/C=C(\C#N)C(=O)NCC3CCCO3)c3ccccc32)c1 (stereo unspecified),-7.5%,-16.9%,16.4µM*,-8.1%,-8.8%,-3.0%
Cc1ccc(-c2cc(C(F)(F)F)n3ncc(C(=O)N4CCCc5ccccc54)c3n2)cc1,-3.0%,-15.8%,16.3%,8.3%,-0.4%,-5.5%
O=C(Nc1ccc(N2CCN(C(=O)c3ccccc3F)CC2)cc1)c1cncc(Br)c1,0.4%,/,3.66µM*,-24.4%,2.8%,2.2%
CC(C)c1ccc(NC(=O)C2=NNC(=O)CC2)cc1,3.16µM*,/,?,?,12µM*,2.82µM*
CC(C)OC(=O)Nc1ccc(-c2ccc(NC(=O)OC(C)C)cc2Cl)c(Cl)c1,2.9%,/,12.3%,2.0%,2.2%,-2.1%
COc1ccc(/C=N/Nc2nc(N)cc(Cl)n2)cc1OC,23.9%,13.9%,13.9%,2.3%,16.9µM*,15.9%
Cn1c(-c2ccc(C=O)s2)nc2ccccc21,1.0%,25.1%,?,14.6µM*,?,-1.9%
O=C(CNC(=O)c1ccccc1)NCC(O)c1ccc([N+](=O)[O-])cc1 (stereo unspecified),-0.2%,/,-3.7%,-2.5%,-1.5%,-6.8%
CCCCCn1c(=O)[nH]c2cc(C(=O)N3CCN(c4ccc(OC)cc4)CC3)ccc2c1=O,/,-5.3%,/,/,-5.1%,/
CN(C)C=Nc1ncc2c3ccccc3n(CCN(C)C)c2c1C#N,2.5%,-51.4%,6.51µM*,-7.6%,2.3%,0.9%
COc1ccc(N2CCN(C(=O)CCCn3c(=S)[nH]c4cc5c(cc4c3=O)OCO5)CC2)cc1,-0.2%,-21.4%,20.6µM*,1.9%,-1.4%,-2.7%
CCOc1nc2c(c(=O)n(C)c(=O)n2C)n1Cc1ccccc1Cl,-8.3%,-56.8%,8.2µM*,-23.0%,-0.4%,-3.6%
O=C(Nc1ccc2oc(-c3ccc(Cl)c(Cl)c3)nc2c1)c1ncn[nH]1,0.708µM*,-21.8%,?,?,?,0.501µM*
CC1CCN(S(=O)(=O)c2ccc3c(c2)oc(=O)n3CC(=O)NCc2ccc3c(c2)OCO3)CC1,-10.0%,-84.5%,10.3µM*,-15.1%,2.2%,-3.7%
SMILES,Rab9 prom act,SMN2 splice up,ELG1 DNA repair,ELG1 genotoxic,FLuc counter,NPC1 promoter act
Cc1cccc(C(=O)c2c(N)sc3c2CCC(C)C3)c1 (stereo unspecified),?,/,?,?,21.3µM*,?
CN(C)c1ccc(Nc2nc(N)c([N+](=O)[O-])c(N3CCOCC3)n2)cc1,4.7%,7.3%,16.4µM*,-7.2%,?,-2.6%
NS(=O)(=O)c1ccc(CCNc2ncnc3c2c(-c2ccccc2)cn3-c2ccc(F)cc2)cc1,-3.2%,-16.3%,16.4µM*,-8.3%,2.7%,-4.5%
CC1(c2ccccc2)NC(=O)N(CC(=O)NNC(=O)c2ccccc2)C1=O (stereo unspecified),-1.2%,/,0.9%,-0.3%,-0.5%,8.0%
CNC(=O)NC(=O)C(C)OC(=O)c1cc2c(s1)CCCCC2 (stereo unspecified),3.2%,-4.3%,-1.7%,-1.5%,6.5%,2.3%
COc1ccc(N(Cc2ccccc2)C(=O)CSc2nnc(Cn3nnc4ccccc43)o2)cc1,-7.2%,-23.0%,18.4µM*,-18.9%,5.8%,0.6%
CC(Sc1nnc(Cc2cccs2)n1C1CC1)C(=O)NC1CCS(=O)(=O)C1 (stereo unspecified),-12.5%,/,3.0%,-1.6%,4.6%,-1.5%
CC(=O)c1c(C)[nH]c(C(=O)CN2CCN(S(=O)(=O)c3ccccc3)CC2)c1C,-7.8%,/,0.0%,-1.8%,2.2%,-1.6%
CCOc1ccc(-c2cc(CCCC(=O)NCCc3ccc(OCC)c(OCC)c3)no2)cc1,/,20.1%,/,/,9.53µM*,/
COc1ccc(NC(=O)c2cc(S(=O)(=O)N3CCOCC3)ccc2C)cc1S(=O)(=O)N1CCOCC1,/,/,?,-1.2%,/,/
COc1cccc2cc(C(=O)NCc3ccc(C)cc3)c(=O)oc12,-5.1%[1.84 µM],/,5.1%,1.8%,-2.5%,-2.7%
CCOC(=O)N1CCc2c(sc(NCc3sccc3C)c2C(=O)Nc2ccccc2OCC)C1,/,/,/,/,-16.3%,/
C/C(=N/NC(=O)c1ccoc1C)c1ccc(NC(=O)C2CCCC2)cc1,27.1%,?,?,?,?,23.5%
COc1ccc(C(=O)N2CCN(S(=O)(=O)c3ccc(C)cc3C)CC2)cc1OC,-2.2%,-12.1%,?,0.7%,-1.9%,-0.2%
Cc1nn(C)c(C)c1/C=C/C(=O)c1ccccc1,3.55µM*,-35.9%,?,16.4µM*,19µM*,?
CC(=O)c1ccc(OCc2cc(C(=O)N(C)Cc3ccccn3)no2)cc1,?,/,?,?,15.1µM*,?
Nc1ccc(C(=O)Oc2ccc([N+](=O)[O-])cc2)c(O)c1,1.8%,/,9.3%,-1.2%,15.1µM*,-2.1%
O=C(Cc1ccccc1F)Nc1ccc2c(c1)CCC2,3.16µM*,/,?,14.6µM*,7.57µM*,2µM*
CCc1cc(Cn2nc(-c3ccccc3)cc2C(=O)NCc2cccs2)on1,-2.2%,/,?,-12.1%,-14.2%,-8.6%
O=[N+]([O-])c1nn(-c2ccc3c(c2)OCCO3)n(O)c1=NCc1ccc(F)cc1Cl,2.82µM*,3.55µM*,?,?,?,?
Cc1cccnc1NC(=O)C(C)Oc1ccccc1 (stereo unspecified),-1.1%,6.4%,0.0%,0.5%,7.4%,-1.9%
Cc1ccc(-n2ncc3c2ncn2c(C)nnc32)cc1C,2µM*,?,?,?,5.36µM*,2.51µM*
COc1ccc(NC(=O)Nc2ccc(OC)cc2)cc1,2.24µM*,?,?,?,-22.1%,2.82µM*
Cn1c(=O)cc(SCC(=O)NCc2ccco2)c2ccccc21,-0.8%,/,13.5%,2.3%,-10.8%,-0.5%
C=CCn1c(C)cc(C(=O)CSc2nnc(C3CC3)n2C2CC2)c1C,14.8%,/,?,11.5%,3.01µM*,16.9%
